# Hit rate of the full screen: of about 190,000 compounds, about 200 (0.11%) were called active. What follows is part of a selection rich in actives, with near analogues and random picks from the rest. A number with no mark means an inactive call. Cut-off read from the data, not from the text of the source: active = inhibition above about 40%.
# Target: Induced myeloid leukemia cell differentiation protein Mcl-1 (Homo sapiens) (UniProt Q07820)
# Assay: inhibitors of Bim peptide binding to Mcl-1, primary screen, biochemical, bead-based flow cytometry, multiplex (AID 1009);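 note: 0% = no compound tracer wells and 100% = peptide blocker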
# Conditions: Bim peptide-Mcl-1 binding, at 10 µM, hits give high values
# Induced myeloid leukemia cell differentiation protein Mcl-1 (Homo sapiens), sequence (Q07820 whole entry, looked up): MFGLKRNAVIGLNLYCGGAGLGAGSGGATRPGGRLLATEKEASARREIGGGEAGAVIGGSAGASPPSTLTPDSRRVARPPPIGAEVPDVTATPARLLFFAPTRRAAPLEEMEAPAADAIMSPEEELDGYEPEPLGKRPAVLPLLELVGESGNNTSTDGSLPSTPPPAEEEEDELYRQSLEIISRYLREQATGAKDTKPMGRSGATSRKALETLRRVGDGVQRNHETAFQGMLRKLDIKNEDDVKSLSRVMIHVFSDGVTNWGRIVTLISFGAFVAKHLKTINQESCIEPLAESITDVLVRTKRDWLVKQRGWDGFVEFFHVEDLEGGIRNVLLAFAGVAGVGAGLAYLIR
row,Compound,inhibition
1,CCCNC(=O)NC(=O)COC(=O)CC(NC(N)=O)c1ccc(Cl)cc1 (configuration not stated),-8%
2,O=C(/C=C/c1ccccc1)Oc1coc(CSc2ncccn2)cc1=O,0%
3,COc1ccc(S(=O)(=O)NC(C)C)cc1C(=O)NC1CCCCC1,-1%
4,Cc1ccc(S(=O)(=O)NCCC(c2ccccc2)c2ccccc2)cc1C(=O)O,1%
5,O=C(COC(=O)CCCSc1nc2ccccc2[nH]1)Nc1ccc(Oc2ccccc2)cc1,2%
6,Cn1c(CCC(=O)OCC(=O)NCc2ccccc2Cl)nc(=O)c2ccccc21,-2%
7,O=C(Nc1ccc(F)cc1)C1CCN(C(=O)c2ccc([N+](=O)[O-])cc2)CC1,0%
8,O=C(NCc1ccc(F)cc1)C(c1ccccc1)N(C(=O)c1csnn1)C1CC1 (configuration not stated),-1%
9,O=C(CCN1C(=O)/C(=C/c2cccs2)SC1=S)NNC(=O)c1cccc(O)c1,0%
10,Cc1cc(=O)oc2c1c(C)nn2-c1ccc(Cl)cc1,2%
11,CCOC(=O)N1CCC(NC(=O)COc2cc(=O)n(C)c3ccccc23)CC1,-1%
12,CC(=O)c1ccccc1NC(=O)CC1(CC(=O)O)CCCCC1,0%
13,Cc1ccc(OCC(=O)OC(C)CN(C)Cc2ccccc2)cc1 (configuration not stated),0%
14,COc1ccc(C(=O)N2CCC(C(=O)Nc3ccc(C)cc3)CC2)cc1,-3%
15,COC(=O)CNC(=O)c1ccc(OC2CCN(C(=O)C3CC3)CC2)cc1,-2%
16,C=C(C)C1CC=C(C)/C(=N\NC(=O)CNc2ccccc2OC)C1 (configuration not stated),0%
17,CCc1nn(CCCN2CCN(c3cccc(Cl)c3)CC2)c(=O)n1CCOc1ccccc1,0%
18,Cc1ccc(S(=O)(=O)/N=C(\N)c2ccc(F)cc2)cc1,0%
19,Cc1ccc(S(=O)(=O)N(C)C)cc1NC(=O)COC(=O)C1COc2ccccc2O1 (configuration not stated),3%
20,COc1cccc(NC(=O)COC(=O)CCOc2ccccc2OC)c1,0%
21,O=C(COc1nc2ccccc2nc1N1CCOCC1)NCC(F)(F)F,-3%

row,Compound,inhibition
1,Cc1ccc(CN2CCN(Cc3ccccc3-c3ccco3)CC2CCO)o1 (configuration not stated),-1%
2,Cc1ccc(C(=O)O)cc1NC(=O)c1ccc(Cn2nc(C)c(Cl)c2C)o1,1%
3,Fc1ccccc1CNC(=S)Nc1ccc(Cl)cc1,-14%
4,CC/C(=N\NC(=S)NC(C)C)c1ccc(OC(F)F)cc1,-2%
5,COc1ccc(CC2(CO)CCN(Cc3cnn(C)c3)CC2)cc1,8%
6,CC(NC(=O)CC1SC(N)=NC1=O)c1ccccc1 (configuration not stated),-7%
7,CCOC(=O)N1CCC(c2cc(=O)n(-c3ccccc3)[nH]2)CC1,42% (active)
8,Cc1ccc(S(=O)(=O)NC(=O)COc2ccccc2C)cc1,51% (active)
9,CCOC(=O)c1ccc(NNC(C)=O)c([N+](=O)[O-])c1,-1%
10,C=CCN(Cc1nc(-c2cc(OC)c3c(c2)OCO3)oc1C)C1CCS(=O)(=O)C1 (configuration not stated),-1%
11,COc1ccc(C(=O)NC2(C(F)(F)F)NC(=O)N(CCCc3ccccc3)C2=O)c(OC)c1OC (configuration not stated),-3%
12,Cc1n[nH]c(=O)nc1N/N=C/c1cccs1,-1%
13,COC(=O)C1=C(C)N(C(C)c2ccccc2)C(=O)/C1=C\c1ccco1 (configuration not stated),-2%
14,O=C1CS(=O)CN1c1ccc(Oc2ccccc2)cc1 (configuration not stated),0%
15,O=C(N/N=C/c1cc([N+](=O)[O-])ccc1O)/C(=C\c1cccs1)NC(=O)c1ccccc1,0%
16,CCc1[nH]nc(C(=O)N2CCCC(CNS(=O)(=O)c3cccs3)C2)c1C (configuration not stated),0%
17,CCC(=O)NCc1cc(-c2nn(C)c(=O)c3ccccc23)ccc1OC,-1%
18,CCOC(=O)CN1CCC(c2ccccc2)CC1,2%
19,C/C(=N/OC(=O)c1c(-c2c(F)cccc2Cl)noc1C)c1cnccn1,-2%
20,CCOCC(=O)Nc1ncc(S(=O)(=O)c2ccc([N+](=O)[O-])cc2)s1,0%
21,CCCN=C1NC(=O)C(CC(=O)NCCc2ccc(OC)c(OC)c2)S1 (configuration not stated),-11%

row,Compound,inhibition
1,O=c1[nH]c(CN2CCOCC2)nc2scc(-c3ccccc3)c12,0%
2,COCCCNC(=S)N1CCCC(c2nc3cc(C)c(C)cc3[nH]2)C1 (configuration not stated),6%
3,CN1CCN(CCNC(=O)Nc2ccc([N+](=O)[O-])cc2)CC1,-3%
4,O=C(O)c1ccc2c3c(cccc13)C(=O)N(OS(=O)(=O)c1ccccc1)C2=O,1%
5,CCc1cc(C(=O)OC)c(NC(=O)CC2Sc3ccc(C(F)(F)F)cc3NC2=O)s1 (configuration not stated),-1%
6,COC(=O)c1ccc(NC(=O)CSc2nncc3ccc(OC)c(OC)c23)cc1,1%
7,COc1ccccc1NC(=O)C[n+]1ccccc1,0%
8,O=c1cc(CO)oc(C(Nc2cccc([N+](=O)[O-])c2)c2ccccn2)c1O (configuration not stated),-4%
9,CCC(=O)N1c2ccccc2NC2=C(C(=O)CCC2)C1c1ccco1 (configuration not stated),0%
10,CN(C)c1ccc(C(CC(=O)O)C(=O)O)cc1 (configuration not stated),-1%
11,CC(=O)N/N=C/c1cc2c(cc1[N+](=O)[O-])OCO2,-2%
12,Cc1cccc(C(=O)OCC(=O)NCC(C)C)c1O,4%
13,COc1ccc(N2CCN(C(=O)C3CCN(S(=O)(=O)c4ccc(C)cc4)CC3)CC2)cc1,0%
14,CCCCn1nc(C(=O)OCC(=O)Nc2sccc2C(N)=O)c2ccccc2c1=O,-1%
15,CSc1ccc(/C=C/C(=O)NC23CC4CC(CC(C4)C2)C3)cc1,-2%
16,CCOC(=O)c1sc(=NC(=O)/C=C/c2cccs2)n(C)c1C,3%
17,CC(=O)Nc1ccc(-c2csc(NC=C3C(=O)OC(C)(C)OC3=O)n2)cc1,-8%
18,Cc1nn(CC(=O)NCc2ccccn2)c(C)c1[N+](=O)[O-],0%
19,COc1cc(NC(=O)COC(=O)c2cnc(C)cn2)c(C)cc1[N+](=O)[O-],0%
20,O=C(Cn1c2[n+](c3ccc(C(F)(F)F)cc31)CCCCC2)Nc1c(F)cccc1F,2%

# — PubChem BioAssay AID1009 (NMMLSC, 2008)
